{"source": "PubChem BioAssay (NCATS)", "note": "Results filed as inconclusive are left out. Active and inactive are the calls of the source. The call rests on the fitted dose curve; in most records, active means well fitted inhibition curve with a large enough effect; inconclusive means small, poorly fitted or top-dose-only effect; inactive means flat fitted curve, though single readings scatter. On the % scale 0 is the no-effect control and ±100 the full control effect.", "data": [{"test": "P-glycoprotein substrates identified in KB-8-5-11 adenocarcinoma cell line, qHTS therapeutic library screen (AID 1346987); further: nearly all actives have a fitted effect of over 65% in size", "conditions": "KB-8-5-11 (P-gp overexpressing) viability, CellTiter-Glo, 72 h; series mostly up to 44.5 µM; activity change, negative = cytotoxicity: at the top concentration", "from_the_text": "The ATP-binding cassette transporters P-glycoprotein (P-gp) is known to limit brain penetration of many chemotherapy drugs. […] As such, we developed a high-throughput screen (HTS) to identify substrates of P-gp from a series of chemical libraries including the National Center for Advancing Translational Sciences Pharmaceutical Collection NPC, 2,816 compounds), testing a total of 10,804 compounds, most of which have known mechanisms of action. We used the CellTiter-Glo viability assay to test library compounds against the parental KB-3-1 human cervical adenocarcinoma cell line and the colchicine-selected sub-line KB-8-5-11 that over-expresses P-gp. KB-8-5-11 cells were also tested in the presence of a P-gp inhibitor (tariquidar) to assess reversability of transporter-mediated resistance. Of the tested compounds, a total of 90 P-gp substrates were identified including 55 newly identified P-gp substrates. Substrates were confirmed using an orthogonal killing assay against HEK-293 cells transfected with P-gp. As exemplars, we confirmed that […] (cyclin-dependent kinase inhibitor); AT9283, (Janus kinase 2/3 inhibitor); ispinesib (kinesin spindle protein inhibitor); gedatolisib (PKI-587, phosphoinositide 3-kinase/mammalian target of rampamycin inhibitor); GSK-690693 (AKT inhibitor); and KW-2478 (heat shock protein 90 inhibitor) were substrates , and direct ATPase stimulation was assessed. ABCG2 was also found to confer high levels of resistance to AT9283, GSK-690693 and gedatolisib, while ispinesib, AT7519 and KW-2478 were weaker substrates.\nThe HeLa derivative cell line, KB-3-1, and its colchicine-selected, P-gp-overexpressing subline, KB-8-5-11 were maintained in DMEM with 10% FCS and Pen/Strep with glutamine at 37 degree C in 5% CO2. For KB-8-5-11 cells, colchicine was added to the medium at a concentration of 100 ng/mL. HEK-293 cells transfected with empty vector (pcDNA) or vector containing human ABCB1 (MDR-19) or ABCG2 (R-5) have been described previously (Robey, Lin, Qiu, Chan & Bates, 2011) and were maintained in EMEM supplemented with 10% FCS, Pen/Strep and glutamine with 2 mg/ml G418 to select for the expression of the transporter. Cultures were confirmed to be free of mycoplasma infection using the MycoAlert Mycoplasma Detection Kit (Lonza, Walkersville, MD). For the screen, assay medium was identical to culture medium except for KB-8-5-11 where colchicine was excluded from the medium.\nAll cell lines were plated into 1536-well plates at 500 cells/well in 5 uL media. Compounds were then pinned in dose-response using a 1536-head pin tool (Kalypsis, San Diego, CA) and plates were incubated at 37 degree C in 5% CO2 for an additional 72 h. CellTiter-Glo reagent (Promega) was dispensed into the wells, incubated for 5 min and luminescence was read on a ViewLux instrument (Perkin-Elmer). Cytotoxic compounds were defined as those that yielded a curve class of -1.1, -1.2, -2.1, -2.2, -2.3, or -2.4, a maximum response of >50% and an AC50 of < 10 uM. Cherry-picked hits from screening analysis were tested with both the KB pair of cell lines, and the pcDNA (empty vector control) and MDR-19 (P-gp overexpressing) pair were tested, in the absence and presence of tariquidar.", "values": [{"smiles": "CCCCCCCC(=O)OCC(COC(=O)CCCCCCC)OC(=O)CCCCCCC", "activity change, negative = cytotoxicity": "-9.34% (inactive)"}, {"smiles": "CCN(CC)C(=O)c1cccc(C)c1", "activity change, negative = cytotoxicity": "-10.4% (inactive)"}, {"smiles": "CCCCCCCCCCOc1cc2c(=O)c(C(=O)OCC)c[nH]c2cc1OCC", "activity change, negative = cytotoxicity": "-3.18% (inactive)"}, {"smiles": "CCC(C)(CN(C)C)OC(=O)c1ccccc1", "note": "(stereo not given)", "activity change, negative = cytotoxicity": "1.8% [at 17.3 µM] (inactive)"}, {"smiles": "O=c1[nH]c(=O)n([C@H]2C[C@H](O)[C@@H](CO)O2)cc1I", "activity change, negative = cytotoxicity": "-6.04% [at 17.3 µM] (inactive)"}, {"smiles": "CC(=O)NCc1c(I)c(NC(C)=O)c(I)c(C(=O)O)c1I", "activity change, negative = cytotoxicity": "15.7% (inactive)"}, {"smiles": "COC(=O)c1ccc(O)cc1", "activity change, negative = cytotoxicity": "9% (inactive)"}, {"smiles": "CC(=O)N[C@@H](Cc1ccc(O)cc1)C(=O)O", "activity change, negative = cytotoxicity": "-5.57% (inactive)"}, {"smiles": "C[C@]1(Cn2ccnn2)[C@H](C(=O)O)N2C(=O)C[C@H]2S1(=O)=O", "activity change, negative = cytotoxicity": "2.12% (inactive)"}, {"smiles": "OC[C@@H](O)[C@@H](O)[C@H](O)[C@H](O)CO", "activity change, negative = cytotoxicity": "10.5% (inactive)"}, {"smiles": "CC(C)CCOC(=O)c1ccc(N(C)C)cc1", "activity change, negative = cytotoxicity": "-4.81% (inactive)"}, {"smiles": "CC(=O)NS(=O)(=O)c1ccc(N)cc1", "activity change, negative = cytotoxicity": "8.3% (inactive)"}, {"smiles": "Cc1[nH]c(C)c(Cl)c(=O)c1Cl", "activity change, negative = cytotoxicity": "-2.95% (inactive)"}, {"smiles": "CC1(C)S[C@@H]2[C@H](N=CN3CCCCCC3)C(=O)N2[C@H]1C(=O)O", "activity change, negative = cytotoxicity": "-0.262% (inactive)"}, {"smiles": "Cc1c(C)c2c(c(C)c1OC(=O)c1cccnc1)CC[C@@](C)(CCC[C@H](C)CCC[C@H](C)CCCC(C)C)O2", "activity change, negative = cytotoxicity": "5.21% (inactive)"}, {"smiles": "FC(F)(F)C(Cl)Br", "note": "(stereo not given)", "activity change, negative = cytotoxicity": "-5.5% (inactive)"}, {"smiles": "COc1ccccc1OCC(O)CO", "note": "(stereo not given)", "activity change, negative = cytotoxicity": "9.04% [at 17.3 µM] (inactive)"}, {"smiles": "NS(=O)(=O)c1ccc(C(=O)O)cc1", "activity change, negative = cytotoxicity": "-7.94% (inactive)"}, {"smiles": "CCCNC(C)C(=O)Nc1c(C)csc1C(=O)OC", "note": "(stereo not given)", "activity change, negative = cytotoxicity": "-29.1% [at 17.3 µM] (inactive)"}, {"smiles": "COc1ccc(-c2cc(=O)c3c(O)cc(O[C@@H]4O[C@H](CO[C@@H]5O[C@@H](C)[C@H](O)[C@@H](O)[C@H]5O)[C@@H](O)[C@H](O)[C@H]4O)cc3o2)cc1O", "activity change, negative = cytotoxicity": "3.97% (inactive)"}, {"smiles": "CCS(=O)(=O)CCn1c([N+](=O)[O-])cnc1C", "activity change, negative = cytotoxicity": "-2.56% [at 17.3 µM] (inactive)"}, {"smiles": "C[N+](C)(C)CC[N+]1(C)Cc2c(Cl)c(Cl)c(Cl)c(Cl)c2C1", "activity change, negative = cytotoxicity": "-18.6% (inactive)"}, {"smiles": "Cc1ccc(S(=O)(=O)NC(=O)NC2CCCCC2)cc1", "activity change, negative = cytotoxicity": "-0.846% (inactive)"}, {"smiles": "CC(C)CCCC(C)CCCC(C)CCCCC(C)CCCC(C)CCCC(C)C", "note": "(stereo not given)", "activity change, negative = cytotoxicity": "-6.84% (inactive)"}, {"smiles": "CN/C(=C\\[N+](=O)[O-])NCCSCc1csc(CN(C)C)n1", "activity change, negative = cytotoxicity": "6.9% [at 17.3 µM] (inactive)"}, {"smiles": "O=C(O)c1ccc[n+]([O-])c1", "activity change, negative = cytotoxicity": "1.1% (inactive)"}, {"smiles": "CN(C(=O)c1c(O)c2ccccc2n(C)c1=O)c1ccccc1", "activity change, negative = cytotoxicity": "12.8% (inactive)"}, {"smiles": "CC(=O)Oc1cccc(C)c1", "activity change, negative = cytotoxicity": "16.9% (inactive)"}, {"smiles": "CC(=O)SC[C@@H](Cc1ccccc1)C(=O)NCC(=O)OCc1ccccc1", "activity change, negative = cytotoxicity": "4.14% [at 17.3 µM] (inactive)"}, {"smiles": "CCOC(=O)OC(C)OC(=O)[C@@H]1N2C(=O)[C@@H](NC(=O)[C@H](N)c3ccccc3)[C@H]2SC1(C)C", "note": "(stereo not given in full)", "activity change, negative = cytotoxicity": "-3.14% [at 17.3 µM] (inactive)"}, {"smiles": "CCCCCC(C)N", "note": "(stereo not given)", "activity change, negative = cytotoxicity": "13.7% (inactive)"}, {"smiles": "COc1ccc(O)cc1", "activity change, negative = cytotoxicity": "-18% (inactive)"}, {"smiles": "O=C1c2ccccc2C(=O)C1c1ccc(Br)cc1", "activity change, negative = cytotoxicity": "-0.579% (inactive)"}, {"smiles": "COc1ccc2cc(CCC(C)=O)ccc2c1", "activity change, negative = cytotoxicity": "-31.2% [at 17.3 µM] (inactive)"}, {"smiles": "CC[C@H](C)[C@H](N)C(=O)O", "activity change, negative = cytotoxicity": "7.19% (inactive)"}, {"smiles": "Cc1cc(O)cc(C)c1Cl", "activity change, negative = cytotoxicity": "4.91% (inactive)"}, {"smiles": "COc1ccc(NS(=O)(=O)c2ccc(N)cc2)nn1", "activity change, negative = cytotoxicity": "5.81% [at 17.3 µM] (inactive)"}, {"smiles": "CC(O)CCCCn1c(=O)c2c(ncn2C)n(C)c1=O", "note": "(stereo not given)", "activity change, negative = cytotoxicity": "-3.66% (inactive)"}, {"smiles": "CC(=O)N(CC(O)CO)c1c(I)c(C(=O)NCC(O)CO)c(I)c(C(=O)NCC(O)CO)c1I", "note": "(stereo not given)", "activity change, negative = cytotoxicity": "-8.05% (inactive)"}, {"smiles": "O=C(CCBr)N1CCN(C(=O)CCBr)CC1", "activity change, negative = cytotoxicity": "-0.699% (inactive)"}]}]}
